High-throughput results: PubChem, The Scripps Research Institute Molecular Screening Center
hcDAF12 agonist: activates DAF-12 receptor from parasite H. contortus; HEK293 hcDAF-12 lit1-tk-luc reporter, luminescence; 0% DMSO, 100% Δ7-dafachronic acid; activation, % at 6.8 µM; hit rate 1.4% among 370,000; AID 652067;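 active = activation above the mean of all tested compounds plus 3 SD, cut at about 5.5% in these data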;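 note: 100% = response to 3 µM Δ7-dafachronic acid high control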
DAX1 inh-1: inhibitors of DAX1 repression of SF-1 activated StAR promoter; HEK293T StAR-luciferase reporter, SF-1/DAX-1 repression relief; AID 652010; hit rate 1.1% among 370,000; inhibition, % at 6.8 µM;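 active = inhibition above the mean over all tested compounds plus 3 SD, cut at about 3.6% in these data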;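 note: 0% = DAX-1 cells with DMSO and 100% = cells lacking DAX-1 with DMSO; higher inhibition means more luminescence from relief of DAX-1 repression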
DAX1 inh-2: inhibits human nuclear receptor DAX1; P51843; HEK293 Gal4-DAX1 luciferase reporter, luminescence; inhibition, % at 6.75 µM; hit rate 0.99% among 340,000; AID 504766;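 active = inhibition above the mean over all tested compounds plus 3 SD, cut at about 4.2% in these data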;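 note: 0% = DAX1-transfected cells with DMSO and 100% = empty-vector control cells with DMSO; inhibition shows as a rise in luminescence from relieved DAX1 repression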
Target sequence (P51843 207-470 limits assumed): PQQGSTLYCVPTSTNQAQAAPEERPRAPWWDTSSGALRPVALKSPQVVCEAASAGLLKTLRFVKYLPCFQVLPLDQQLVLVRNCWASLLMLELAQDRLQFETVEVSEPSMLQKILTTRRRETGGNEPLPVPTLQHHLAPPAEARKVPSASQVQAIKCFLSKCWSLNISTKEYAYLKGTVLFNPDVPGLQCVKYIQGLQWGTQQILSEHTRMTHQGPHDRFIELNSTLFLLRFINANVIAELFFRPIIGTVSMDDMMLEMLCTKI
ssDAF-12 act: S. stercoralis DAF-12 activation, primary screen; HEK293 ssDAF-12/GRIP1 lit1-tk-luc reporter, luminescence; % of 3 µM dafachronic acid response; activation, % at 6.8 µM; hit rate 1% among 370,000;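 active = activation above the mean over all tested compounds plus 3 SD, cut at about 0.9% in these data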;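 note: 0% = DMSO-only wells and 100% = 3 µM delta7-dafachronic acid wells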
hgDAF12 agonist: activates the H. glycines DAF-12 receptor ligand-binding domain; HEK293 GAL4-hgDAF12 UAS-luciferase reporter, agonist luminescence; normalized to butyrate control; activation, % at 6.8 µM; hit rate 1.8% among 370,000; AID 687014;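 active = activation above a cutoff set at the mean of all screened compounds plus 3 SD, cut at about 10% in these data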;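 note: 0% = DMSO wells and 100% = sodium butyrate wells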
DAX1 conf: NR0B1 (human) inhibition, confirmation | hit rate 87% among 2,400 | shares compounds with DAX1 inh-1 | HEK293T StAR-promoter luciferase reporter, SF-1/DAX-1 repression | inhibition, % at 6.8 µM;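 active = inhibition above the average of every tested compound plus 3 SD, cut at about 3.8% in these data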;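 note: 0% = DAX-1 cells with DMSO and 100% = no DAX-1 control cells with DMSO; active compounds raise luminescence by relieving repression of the StAR reporter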
SF1 AF2mut Luc: nonselective inhibitor or artifact in SF-1 mutant DAX1 counter-screen; shares compounds with DAX1 inh-1; HEK293 StAR-luciferase, SF-1 AF2 mutant, luminescence; inhibition, % at 6.8 µM; hit rate 78% among 2,400; AID 652136;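 active = inhibition above the mean of all tested compounds plus 3 SD, cut at about 3% in these data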;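 note: 0% = DAX-1 transfected cells with DMSO and 100% = cells without DAX-1 with DMSO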
LXR ag: counter-screen for hcDAF-12 agonists: agonists of human LXR-beta | AID 743027 | activation, % at 6.8 µM | shares compounds with hcDAF12 agonist | 3,400 tested, under 10 active | HEK293 Gal4-LXR tk-luc reporter, luminescence, 24 h; normalized: DMSO 0%, positive control 100%;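 active = mean percent activation of the reporter above a cutoff set as the average over tested compounds plus their standard deviation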
Target sequence (P55055 whole entry, looked up, the tested form may be a part): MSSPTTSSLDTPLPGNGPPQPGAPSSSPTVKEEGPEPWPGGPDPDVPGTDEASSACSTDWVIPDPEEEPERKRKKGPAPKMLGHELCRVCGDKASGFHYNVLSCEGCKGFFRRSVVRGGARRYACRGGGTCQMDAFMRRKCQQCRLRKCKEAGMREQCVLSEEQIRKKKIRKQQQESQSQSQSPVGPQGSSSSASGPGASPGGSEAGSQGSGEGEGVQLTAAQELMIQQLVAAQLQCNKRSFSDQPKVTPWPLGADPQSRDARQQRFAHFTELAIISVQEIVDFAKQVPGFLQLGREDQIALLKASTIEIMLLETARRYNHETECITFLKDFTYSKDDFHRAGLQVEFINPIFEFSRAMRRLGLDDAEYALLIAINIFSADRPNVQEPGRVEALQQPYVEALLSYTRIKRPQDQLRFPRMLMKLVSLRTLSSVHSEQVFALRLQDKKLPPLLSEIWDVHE
hcDAF12 ag: hcDAF-12 agonism, confirmation assay | shares compounds with hcDAF12 agonist | HEK293 hcDAF-12 lit1-tk-luc reporter, luminescence; % of Δ7-dafachronic acid response | activation, % at 6.8 µM | hit rate 61% among 3,400 | AID 743032;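 active = mean activation across triplicate tests above the threshold derived from the earlier primary screen, cut at about 5.5% in these data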;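 note: 0% = DMSO only wells and 100% = 3 µM Δ7-dafachronic acid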
hgDAF12 conf: hgDAF-12 agonism, confirmation assay; activation, % at 6.8 µM; shares compounds with hgDAF12 agonist; HEK293 GAL4-hgDAF12 luciferase reporter, agonist mode; percent of butyrate response; hit rate 80% among 3,300;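 active = mean activation over triplicate wells above the hit cutoff derived from the earlier primary screen, cut at about 11% in these data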;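 note: 0% = DMSO low control and 100% = 2 mM sodium butyrate high control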
LXR ag 2: activates human LXR-beta, counter-screen for DAF-12 agonists; 3,300 tested, under 10 active; activation, % at 6.8 µM; HEK293 Gal4-LXR luciferase reporter, 24 h; shares compounds with hgDAF12 agonist; AID 743051;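 active = mean activation of the triplicate above a set limit carried over from the primary screen, none filed active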
* marks the source's active call; other numbers are inactive results; x = not tested or not shown. In the library only some 4.1% were active in any assay of this set; here they are far more common.

SMILES | hcDAF12 agonist | DAX1 inh-1 | DAX1 inh-2 | ssDAF-12 act | hgDAF12 agonist | DAX1 conf | SF1 AF2mut Luc | LXR ag | hcDAF12 ag | hgDAF12 conf | LXR ag 2
COc1ccc(-c2cc3ncc(-c4ccccc4)c(N)n3n2)cc1 | 1 | 6.5* | 1 | -1 | 25* | 15* | 7.0* | x | x | 16* | 1
C1=CC2=NC34CCCCC3CC3=C(CCCC3)N4C2=CC1=NC1CCCCC1 (stereo unspecified) | x | x | 1 | x | x | x | x | x | x | x | x
COc1ccc(NC(=O)c2cc3ccccc3oc2=O)cc1 | 5.8* | 6.7* | 1 | 1.1* | 23* | 3 | -1 | x | x | 10 | 1
CC(C)CC(=O)Nc1ccc(-c2nc3ccccc3c(=O)[nH]2)cc1 | 3 | 5.0* | 2 | 0 | 16* | 17* | 7.6* | x | x | 21* | 1
COc1ccc(-c2csc(C(O)c3cccc(OC)c3)n2)cc1 (stereo unspecified) | -2 | -1 | x | -1 | 0 | x | x | x | x | x | x
CC(=O)CSc1nc2cc3c(cc2cc1C#N)OCCO3 | 12* | 7.9* | 0 | 0 | 27* | 14* | 4.9* | 2 | 10* | 19* | 2
COCC(C)N=C1NN=C(c2ccc(NC(C)=O)cc2)CS1 (stereo unspecified) | 0 | -1 | 0 | -1 | 5 | x | x | x | x | x | x
COc1ccc(-c2ccc(C(=O)Nc3ccccc3)c3occc23)c(C)c1 | 2 | 6.7* | x | 0 | 20* | 10* | 4.2* | x | x | 11* | 1
CC1CCC(NC(=O)c2cccn2C)CC1 (stereo unspecified) | 4 | 10.0* | 3 | 0 | 15* | 14* | 7.4* | x | x | 14* | 1
Nc1ncnc2c1nc(SCCO)n2Cc1ccccc1 | 0 | -1 | -2 | -2 | 1 | x | x | x | x | x | x
O=C1N(c2ccccc2)c2ccccc2[C@]12C[C@H](O)CO2 | -3 | 0 | x | -1 | 1 | x | x | x | x | x | x
O=C(c1ccccc1)c1coc(-c2ccccc2)c1 | 5 | 7.5* | 2 | 1 | 14* | 14* | 5.0* | x | x | 21* | 1
Cc1noc(C)c1-c1ccc(C(=O)Nc2ccccc2)c2occc12 | 5 | 9.7* | x | 1.0* | 18* | 12* | 2 | x | x | 13* | 1
Cc1nc(Nc2ccc(C(=O)O)cc2)sc1-c1ccccc1 | 10* | 5.5* | 1 | 2.6* | 17* | 3 | 0 | 2 | 7.2* | 10 | 1
CCOc1ccc2c(c1)c1nc3ccccc3nc1n2C | 5 | 0 | 0 | 0 | 4 | x | x | x | x | x | x
COc1ccccc1NC(=O)CN1CCC(c2nc3ccccc3[nH]2)CC1 | 0 | 1 | -1 | -2 | -4 | x | x | x | x | x | x
COc1ccc(C(=O)COC(=O)c2ccc(N(C)C)cc2)cc1 | -1 | -1 | 0 | -2 | 5 | x | x | x | x | x | x
O=C(Nc1ccc(N2CCCC2)cc1)c1ccc(Br)cc1 | 0 | 0 | 2 | 0 | -4 | x | x | x | x | x | x
CC1=C(C(=O)N2CCOCC2)CC(CC(=O)NCC2CCCCC2)C(=O)N1CCC1=CCCCC1 (stereo unspecified) | 0 | 0 | 0 | -1 | 3 | x | x | x | x | x | x
CCCS(=O)(=O)NC(=O)C1(C)CCN(C(=O)c2oc3ccccc3c2C)C1 (stereo unspecified) | -1 | -1 | x | -1 | 6 | x | x | x | x | x | x
COc1ccc2oc(=O)c(C(=O)NC(C)c3ccccc3)cc2c1 (stereo unspecified) | -3 | 0 | -1 | -1 | -1 | x | x | x | x | x | x
CCOC(=O)C1CN(S(C)(=O)=O)c2cc(CC(=O)OC)ccc2O1 (stereo unspecified) | 0 | 0 | 0 | -1 | 5 | x | x | x | x | x | x
Cc1nc(Nc2ccccc2)sc1-c1ccccc1 | 9.8* | 6.7* | 3 | 1.1* | 21* | 21* | 9.8* | 2 | 8.3* | 21* | 1
Cc1ccc(NC(=O)/C=C/C(=O)O)c([N+](=O)[O-])c1 | 2 | 0 | 2 | -1 | 0 | x | x | x | x | x | x
O=C(/C=C/Nc1ccc(F)cc1F)c1ccco1 | 15* | 7.5* | -1 | 2.1* | 25* | 7.2* | 2 | 2 | 20* | 14* | 1
SMILES | hcDAF12 agonist | DAX1 inh-1 | DAX1 inh-2 | ssDAF-12 act | hgDAF12 agonist | DAX1 conf | SF1 AF2mut Luc | LXR ag | hcDAF12 ag | hgDAF12 conf | LXR ag 2
COC(=O)C[C@H]1C=C[C@@H](NC(=O)c2ccncc2)[C@@H](CO)O1 | 0 | -1 | x | 0 | 0 | x | x | x | x | x | x
Cc1cccc2cc(C#N)c(NCCNC(=O)c3ccccc3)nc12 | -1 | -2 | -1 | -1 | -2 | x | x | x | x | x | x
COc1ccc2oc(C(=O)Nc3nccs3)c(C)c2c1 | 8.2* | 12* | 2 | 0 | 18* | 11* | 7.7* | 2 | 10* | 23* | 1
N#C/C(=N\Nc1ccc(F)cc1)C(=N)N1CCCCC1 | 8.1* | 6.0* | 5.3* | 0.9* | 18* | 18* | 7.1* | 1 | 5 | 18* | 1
Cc1cccc(S(=O)(=O)NC(=O)C2(C)CCN2C(=O)C2(c3ccc(Cl)cc3)CCC2)c1 (stereo unspecified) | 0 | -1 | x | 0 | 5 | x | x | x | x | x | x
COc1cc(OC)cc(-c2cc3cc4c(cc3cn2)OCO4)c1 | x | x | -1 | x | x | x | x | x | x | x | x
CCc1nnc(NC(=O)c2ccc(C)o2)s1 | 1 | 3 | 0 | 0 | 6 | x | x | x | x | x | x
CCOc1cccc(-c2cnc3cccnn23)c1 | 1 | 6.1* | x | 0 | 21* | 7.1* | 5.1* | x | x | 16* | 0
CCCOC(=O)Nc1ccc(N2CCCCC2)cc1 | 5 | 5.3* | 1 | 1 | 15* | 16* | 5.8* | x | x | 14* | 1
COC(=O)c1sc(NC(=O)c2ccoc2C)nc1C | -1 | 1 | -1 | 0 | 3 | x | x | x | x | x | x
COc1ccc2cc3cc(C(=O)NC4CC4)sc3nc2c1 | 18* | 15* | -2 | 0 | 24* | 14* | 4.2* | 2 | 8.7* | 16* | 1
